# Data reported in the supplement of paper PMC8728848.
# This is one part of a sample in which the strongest signals are shown more often than they occur.
# Columns and labels:
# Experiment in all cases: glycan array binding signal (z-score within array); higher = stronger binding
# Settings in all cases: glycan notation: IUPAC condensed, linker removed
# [1] = target: Gal(b1-4)GlcNAc(b1-3)Gal(b1-4)GlcNAc(b1-3)Gal(b1-4)GlcNAc
# Summary of the method: (§1)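 Negative Z-scores can be read as non-binding. The Z-score is calculated within each array and then averaged across arrays of one protein sequence at different concentrations or buffers and across linkers. Arrays, 3228 in all, were curated from the Consortium for Functional Glycomics database and kept only where the protein sequence was available.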
# [2] = target: Gal(b1-4)GlcNAc(b1-3)Gal(b1-4)GlcNAc(b1-3)Gal(b1-4)GlcNAc(b1-2)Man(a1-3)[Gal(b1-4)GlcNAc(b1-3)Gal(b1-4)GlcNAc(b1-3)Gal(b1-4)GlcNAc(b1-2)Man(a1-6)]Man(b1-4)GlcNAc(b1-4)[Fuc(a1-6)]GlcNAc
# Summary of the method: as §1
# Gal3S(b1-4)Glc = target: Gal3S(b1-4)Glc
# Summary of the method: as §1
# Gal6S(b1-3)GlcNAc = target: Gal6S(b1-3)GlcNAc
# Summary of the method: as §1
# [3] = target: GalNAc(a1-3)GalNAc(b1-3)Gal(a1-4)Gal(b1-4)Glc
# Summary of the method: as §1
# GalNAc(b1-4)Gal(b1-4)Glc = target: GalNAc(b1-4)Gal(b1-4)Glc
# Summary of the method: as §1
# [4] = target: GlcNAc(a1-4)Gal(b1-3)GlcNAc
# Summary of the method: as §1
# [5] = target: GlcNAc(b1-2)[GlcNAc(b1-4)]Man(a1-3)[GlcNAc(b1-2)Man(a1-6)]Man(b1-4)GlcNAc(b1-4)GlcNAc
# Summary of the method: as §1
# [6] = target: GlcNAc(b1-2)[GlcNAc(b1-6)]Man(a1-6)[GlcNAc(b1-2)Man(a1-3)]Man(b1-4)GlcNAc(b1-4)GlcNAc
# Summary of the method: as §1
# [7] = target: GlcNAc(b1-3)Gal(b1-4)GlcNAc(b1-3)Gal(b1-4)GlcNAc(b1-3)Gal(b1-4)GlcNAc(b1-2)[GlcNAc(b1-3)Gal(b1-4)GlcNAc(b1-3)Gal(b1-4)GlcNAc(b1-3)Gal(b1-4)GlcNAc(b1-6)]Man(a1-6)[GlcNAc(b1-3)Gal(b1-4)GlcNAc(b1-3)Gal(b1-4)GlcNAc(b1-3)Gal(b1-4)GlcNAc(b1-2)Man(a1-3)]Man(b1-4)GlcNAc(b1-4)[Fuc(a1-6)]GlcNAc
# Summary of the method: as §1
# [8] = target: GlcNAc(b1-3)[GlcNAc(b1-6)]Gal(b1-4)GlcNAc
# Summary of the method: as §1
# [9] = target: Man(a1-2)Man(a1-3)[Man(a1-2)Man(a1-6)]Man(a1-6)[Man(a1-2)Man(a1-2)Man(a1-3)]Man(b1-4)GlcNAc(b1-4)GlcNAc
# Summary of the method: as §1
# [10] = target: Man(a1-3)[Man(a1-6)]Man(a1-6)[Man(a1-3)]Man
# Summary of the method: as §1
# Man(b1-4)GlcNAc = target: Man(b1-4)GlcNAc
# Summary of the method: as §1
# [11] = target: Neu5Ac(a2-3)Gal(b1-3)GalNAc6S
# Summary of the method: as §1
# [12] = target: Neu5Ac(a2-3)Gal(b1-3)GlcNAc
# Summary of the method: as §1
# [13] = target: Neu5Ac(a2-3)Gal(b1-3)GlcNAc(b1-3)GalNAc
# Summary of the method: as §1
# [14] = target: Neu5Ac(a2-3)Gal(b1-3)[GlcNAc(b1-6)]GalNAc
# Summary of the method: as §1
# [15] = target: Neu5Ac(a2-3)Gal(b1-4)GlcNAc(b1-2)[Neu5Ac(a2-3)Gal(b1-4)GlcNAc(b1-6)]Man(a1-6)[Neu5Ac(a2-3)Gal(b1-4)GlcNAc(b1-2)Man(a1-3)][GlcNAc(b1-4)]Man(b1-4)GlcNAc(b1-4)GlcNAc
# Summary of the method: as §1
# [16] = target: Neu5Ac(a2-3)Gal(b1-4)GlcNAc(b1-3)Gal(b1-4)GlcNAc(b1-2)Man(a1-3)[Neu5Ac(a2-3)Gal(b1-4)GlcNAc(b1-3)Gal(b1-4)GlcNAc(b1-2)Man(a1-6)]Man(b1-4)GlcNAc(b1-4)GlcNAc
# Summary of the method: as §1
# [17] = target: Neu5Ac(a2-3)Gal(b1-4)GlcNAc(b1-3)Gal(b1-4)GlcNAc(b1-3)[Neu5Ac(a2-3)Gal(b1-4)GlcNAc(b1-3)Gal(b1-4)GlcNAc(b1-6)]GalNAc
# Summary of the method: as §1
# [18] = target: Neu5Ac(a2-3)Gal(b1-4)[Fuc(a1-3)]GlcNAc
# Summary of the method: as §1
# [19] = target: Neu5Ac(a2-3)Gal(b1-4)[Fuc(a1-3)]GlcNAc(b1-3)GalNAc
# Summary of the method: as §1
# [20] = target: Neu5Ac(a2-3)Gal(b1-4)[Fuc(a1-3)]GlcNAc6S
# Summary of the method: as §1
# [21] = target: Neu5Ac(a2-6)Gal(b1-4)GlcNAc(b1-2)[Neu5Ac(a2-6)Gal(b1-4)GlcNAc(b1-4)]Man(a1-3)[GlcNAc(b1-4)][Neu5Ac(a2-6)Gal(b1-4)GlcNAc(b1-4)Man(a1-6)]Man(b1-4)GlcNAc(b1-4)GlcNAc
# Summary of the method: as §1
# [22] = target: Neu5Ac(a2-6)Gal(b1-4)GlcNAc(b1-3)Gal(b1-4)GlcNAc(b1-3)Gal(b1-4)GlcNAc(b1-2)Man(a1-3)[Neu5Ac(a2-6)Gal(b1-4)GlcNAc(b1-3)Gal(b1-4)GlcNAc(b1-3)Gal(b1-4)GlcNAc(b1-2)Man(a1-6)]GalNAc
# Summary of the method: as §1
# [23] = target: Neu5Ac(a2-6)Gal(b1-4)GlcNAc(b1-6)GalNAc
# Summary of the method: as §1
# Neu5Ac(a2-8)Neu5Ac = target: Neu5Ac(a2-8)Neu5Ac
# Summary of the method: as §1
# [24] = target: Neu5Ac(a2-8)Neu5Ac(a2-3)[GalNAc(b1-4)]Gal(b1-4)Glc
# Summary of the method: as §1
binder,measurement,setting,value
Pwp5 ND (Candida glabrata) (protein) MGSSHHHHHHSSGLVPRGSHMASANPVPLTNVCYFPEEYPRQAGFRAITAGLASTILQGSVDELLNYSGLSSLTTQQTTTTTPNFQLPTLPLPTNVYGLTVVPLYLLVQLQGYFVPPVSGQYTFSLENTNDAAIIFFGNPSAFPCGDLSAWPQASADDITVTDGTFPSRTLFLKAGVAYPMRISYYNSLGSGNLAVSFTDPGGTKRTNWNGYIWRYNSCSTCTYT,glycan array binding signal (z-score),[1],-0.555
same,glycan array binding signal (z-score),[2],3.19
same,glycan array binding signal (z-score),Gal3S(b1-4)Glc,-0.405
same,glycan array binding signal (z-score),Gal6S(b1-3)GlcNAc,-0.366
same,glycan array binding signal (z-score),[3],-0.548
same,glycan array binding signal (z-score),GalNAc(b1-4)Gal(b1-4)Glc,0.779
same,glycan array binding signal (z-score),[4],-0.557
same,glycan array binding signal (z-score),[5],-0.667
same,glycan array binding signal (z-score),[6],3.15
same,glycan array binding signal (z-score),[7],1.57
same,glycan array binding signal (z-score),[8],-0.152
same,glycan array binding signal (z-score),[9],-0.293
same,glycan array binding signal (z-score),[10],5.77
same,glycan array binding signal (z-score),Man(b1-4)GlcNAc,-0.41
same,glycan array binding signal (z-score),[11],-0.411
same,glycan array binding signal (z-score),[12],0.287
same,glycan array binding signal (z-score),[13],0.055
same,glycan array binding signal (z-score),[14],-0.173
same,glycan array binding signal (z-score),[15],13
same,glycan array binding signal (z-score),[16],-0.247
same,glycan array binding signal (z-score),[17],4.41
same,glycan array binding signal (z-score),[18],-0.271
same,glycan array binding signal (z-score),[19],-0.138
same,glycan array binding signal (z-score),[20],0.989
same,glycan array binding signal (z-score),[21],-0.613
same,glycan array binding signal (z-score),[22],3.34
same,glycan array binding signal (z-score),[23],3.96
same,glycan array binding signal (z-score),Neu5Ac(a2-8)Neu5Ac,0.246
same,glycan array binding signal (z-score),[24],0.315
